Assay results taken from PubChem BioAssay.
Unmarked numbers belong to inactive results. The list shows a part of the results. The source made the active and inactive calls.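 How the source made its calls, unless noted: active means mean inhibition over 43.08%, the solvent-only control mean plus 3 SD; inactive means the rest.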

What was measured:
[1] = target: Nuclear receptor coactivator 3 (Homo sapiens) (UniProt Q9Y6Q9); experiment: SRC3 coactivator transcriptional activity inhibitors, confirmation, cell-based, luminescence, quadruplicate (AID 588792); settings: HEK293 GAL4-SRC3 luciferase reporter, at 3.6 µM, hits give high values;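 further: 0% = DMSO treated cells and 100% = gossypol at 36 µM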
[2] = system: transactivating tegument protein VP16 (Human herpesvirus 1), Gal4-VP16 luciferase reporter; experiment: VP16 transactivation inhibitors, counter-screen for SRC3 inhibitor project, cell-based, luminescence, high throughput (AID 588794; in the data active means inhibition above about 30%); settings: mammalian cells, VP16-driven luciferase reporter luminescence; at 3.6 µM; hits give high values
[3] = target: Nuclear receptor coactivator 1 (Homo sapiens) (UniProt Q15788); experiment: SRC1 coactivator transcriptional activity inhibitors, confirmation, cell-based, luminescence, quadruplicate (AID 588820;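 active means mean inhibition above 46.68%, the untreated control wells mean plus 3 SD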;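 further: 0% = DMSO wells and 100% = gossypol 36 µM treated wells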); settings: HEK293 GAL4-SRC1 luciferase reporter, at 3.6 µM, hits give high values
[4] = VP16 transactivation inhibitors, counter-screen for SRC1 inhibitor project, cell-based, luminescence, high throughput (AID 588824; in the data active means inhibition above about 25%); settings: cell-based VP16 transactivation luciferase luminescence; at 3.6 µM; hits give high values
[5] = StAR promoter reporter inhibitors, counter-screen for LRH-1 inverse agonist project, cell-based, luminescence, high throughput (AID 651611; in the data active means inhibition above about 28%); settings: StAR promoter luciferase reporter counterscreen, at 3.6 µM, hits give high values
[6] = target: Nuclear receptor subfamily 5 group A member 2 (Homo sapiens) (UniProt O00482); experiment: LRH-1 (NR5A2) inverse agonists, retest, confirmation, cell-based, luminescence (AID 651613; in the data active means inhibition above about 42%;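 further: HEK293T cells co-transfected with LRH-1 and StAR promoter luciferase reporter; 0% = vehicle wells and 100% = parental cells lacking receptor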); settings: cell-based LRH-1 luciferase reporter, inverse agonism; at 3.6 µM; hits give high values
[7] = target: Steroidogenic factor 1 (Homo sapiens) (UniProt Q13285); experiment: SF1 (NR5A1) inverse agonists, counter-screen for LRH-1 inverse agonist project, cell-based, luminescence, high throughput (AID 651614; in the data active means inhibition above about 44%;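 further: cells cotransfected with StAR promoter reporter and SF1 expression vector; 0% = vehicle on cells with receptor and 100% = vehicle on cells lacking receptor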); settings: cell-based SF1 luciferase reporter, at 3.6 µM, hits give high values
[8] = VP16 transactivation reporter inhibitors, counter-screen for LRH-1 inverse agonist project, cell-based, luminescence, high throughput (AID 651615; in the data active means inhibition above about 33%); settings: Gal4-VP16 luciferase reporter cells, at 3.6 µM, hits give high values
[9] = growth loss of phage-infected RecBCD+ E. coli, confirmation, RecBCD inhibitor project, absorbance, E. coli V66, T4 gene 2 phage (AID 651982;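 active means mean inhibition over triplicates exceeding the hit threshold derived in the original primary screen, cut at about 11% in these data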); settings: E. coli V66 + T4 2- phage, growth OD; at 11.9 µM; hits give high values
[10] = E. coli viability inhibition, counter-screen for RecBCD inhibitor project, absorbance, high throughput (AID 651983; in the data active means inhibition above about 20%;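 further: E. coli strain V66 grown with compound alone and no phage infection; 0% = bacteria with DMSO vehicle only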); settings: absorbance (OD) growth, at 11.9 µM, hits give high values
[11] = growth loss of phage-infected AddAB-carrying E. coli, confirmation, counter-screen for RecBCD inhibitor project, absorbance, E. coli V3065, T4 phage (AID 651984;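 active means mean inhibition above the solvent-only control wells' mean plus 3 SD, cut at about 22% in these data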;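 further: higher means less bacterial growth from phage killing when AddAB is blocked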); settings: E. coli expressing H. pylori AddAB + T4 phage, OD growth; at 11.9 µM; hits give high values; gene 2 mutant T4, recBCD-deleted host
[12] = system: transactivating tegument protein VP16 (Human herpesvirus 1); experiment: VP16 transactivation reporter inhibitors, counter-screen for SRC2 inhibitor project, cell-based, luminescence, single concentration (AID 652007; in the data active means inhibition above about 36%); settings: cell-based VP16 transactivation luciferase reporter, at 8.9 µM, hits give high values
[13] = target: Nuclear receptor coactivator 2 (Homo sapiens) (UniProt Q15596); experiment: SRC2 coactivator transcriptional activity inhibitors, confirmation, cell-based, luminescence, HEK293, triplicate (AID 652008;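 active means mean inhibition above 46.5%, the solvent-only control mean plus 3 SD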;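 further: 0% = DMSO-treated cells and 100% = Gossypol at 36 µM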); settings: HEK293 GAL4-SRC2 luciferase reporter, at 8.9 µM, hits give high values
Sequence of Nuclear receptor coactivator 2 (Homo sapiens) (Q15596 whole entry, looked up, the tested form may be a part): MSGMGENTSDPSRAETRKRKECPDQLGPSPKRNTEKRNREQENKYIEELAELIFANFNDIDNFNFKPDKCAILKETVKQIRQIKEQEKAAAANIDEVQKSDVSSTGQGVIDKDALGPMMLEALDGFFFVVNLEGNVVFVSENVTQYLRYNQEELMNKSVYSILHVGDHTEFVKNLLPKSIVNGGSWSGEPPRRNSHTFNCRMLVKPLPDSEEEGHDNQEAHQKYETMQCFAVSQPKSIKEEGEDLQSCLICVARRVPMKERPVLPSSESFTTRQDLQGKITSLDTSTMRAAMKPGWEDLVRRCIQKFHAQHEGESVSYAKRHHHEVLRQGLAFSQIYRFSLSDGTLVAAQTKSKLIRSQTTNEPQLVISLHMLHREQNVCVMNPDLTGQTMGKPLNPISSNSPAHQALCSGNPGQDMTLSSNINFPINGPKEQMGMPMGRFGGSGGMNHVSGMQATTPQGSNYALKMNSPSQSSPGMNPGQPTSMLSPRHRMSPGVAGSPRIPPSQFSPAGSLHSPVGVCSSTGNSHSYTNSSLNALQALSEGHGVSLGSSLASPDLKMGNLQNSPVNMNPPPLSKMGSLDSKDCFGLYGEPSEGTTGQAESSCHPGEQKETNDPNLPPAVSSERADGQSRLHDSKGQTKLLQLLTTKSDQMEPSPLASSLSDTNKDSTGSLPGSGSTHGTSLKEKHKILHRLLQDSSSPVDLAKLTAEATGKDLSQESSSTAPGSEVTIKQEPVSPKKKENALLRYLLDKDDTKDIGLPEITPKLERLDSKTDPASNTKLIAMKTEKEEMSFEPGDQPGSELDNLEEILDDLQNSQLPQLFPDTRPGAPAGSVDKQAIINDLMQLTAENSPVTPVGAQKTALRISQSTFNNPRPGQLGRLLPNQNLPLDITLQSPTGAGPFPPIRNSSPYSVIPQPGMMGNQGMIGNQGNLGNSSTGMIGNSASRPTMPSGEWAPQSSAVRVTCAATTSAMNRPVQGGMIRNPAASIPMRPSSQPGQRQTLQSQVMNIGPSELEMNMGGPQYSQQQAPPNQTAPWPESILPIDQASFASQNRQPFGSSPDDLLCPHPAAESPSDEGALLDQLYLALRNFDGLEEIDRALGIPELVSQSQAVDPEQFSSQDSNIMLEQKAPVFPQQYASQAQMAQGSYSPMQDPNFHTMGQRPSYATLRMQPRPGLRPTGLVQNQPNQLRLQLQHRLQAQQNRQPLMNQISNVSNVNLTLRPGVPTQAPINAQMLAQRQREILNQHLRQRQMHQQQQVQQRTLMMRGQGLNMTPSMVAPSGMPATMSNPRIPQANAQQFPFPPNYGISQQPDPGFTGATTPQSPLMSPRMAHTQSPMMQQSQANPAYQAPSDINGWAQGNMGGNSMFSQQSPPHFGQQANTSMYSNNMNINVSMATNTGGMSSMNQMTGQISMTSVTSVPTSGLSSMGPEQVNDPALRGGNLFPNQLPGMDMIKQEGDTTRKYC

Sequence of Nuclear receptor subfamily 5 group A member 2 (Homo sapiens) (O00482 whole entry, looked up): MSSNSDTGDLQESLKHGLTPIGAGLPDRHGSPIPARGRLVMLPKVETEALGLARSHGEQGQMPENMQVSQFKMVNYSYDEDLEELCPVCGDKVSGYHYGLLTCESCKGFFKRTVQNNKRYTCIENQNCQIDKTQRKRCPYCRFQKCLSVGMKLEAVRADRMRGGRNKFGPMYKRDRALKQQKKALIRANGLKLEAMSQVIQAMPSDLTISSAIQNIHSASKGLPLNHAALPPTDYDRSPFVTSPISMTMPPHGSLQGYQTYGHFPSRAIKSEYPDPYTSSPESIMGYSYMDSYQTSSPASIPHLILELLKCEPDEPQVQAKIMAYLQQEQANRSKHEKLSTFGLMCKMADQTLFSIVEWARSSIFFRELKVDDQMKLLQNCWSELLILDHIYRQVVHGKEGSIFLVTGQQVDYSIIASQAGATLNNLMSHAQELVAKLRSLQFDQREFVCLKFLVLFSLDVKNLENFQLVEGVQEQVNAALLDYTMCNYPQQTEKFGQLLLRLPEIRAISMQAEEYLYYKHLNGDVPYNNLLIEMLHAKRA
Sequence of Steroidogenic factor 1 (Homo sapiens) (Q13285 whole entry, looked up, the tested form may be a part): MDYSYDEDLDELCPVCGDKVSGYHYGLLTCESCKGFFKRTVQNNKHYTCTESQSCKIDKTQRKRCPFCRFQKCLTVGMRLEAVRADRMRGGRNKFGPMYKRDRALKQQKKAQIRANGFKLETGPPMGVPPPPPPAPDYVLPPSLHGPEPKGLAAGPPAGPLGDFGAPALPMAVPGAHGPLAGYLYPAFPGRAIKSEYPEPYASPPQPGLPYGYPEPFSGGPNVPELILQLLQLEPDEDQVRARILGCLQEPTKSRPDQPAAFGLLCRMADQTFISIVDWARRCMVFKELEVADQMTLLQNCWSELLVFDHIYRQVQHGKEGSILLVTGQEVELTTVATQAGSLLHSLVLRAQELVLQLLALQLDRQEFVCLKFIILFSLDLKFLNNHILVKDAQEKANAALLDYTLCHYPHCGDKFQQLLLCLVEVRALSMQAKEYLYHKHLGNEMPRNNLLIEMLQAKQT
Sequence of Nuclear receptor coactivator 1 (Homo sapiens) (Q15788 whole entry, looked up, the tested form may be a part): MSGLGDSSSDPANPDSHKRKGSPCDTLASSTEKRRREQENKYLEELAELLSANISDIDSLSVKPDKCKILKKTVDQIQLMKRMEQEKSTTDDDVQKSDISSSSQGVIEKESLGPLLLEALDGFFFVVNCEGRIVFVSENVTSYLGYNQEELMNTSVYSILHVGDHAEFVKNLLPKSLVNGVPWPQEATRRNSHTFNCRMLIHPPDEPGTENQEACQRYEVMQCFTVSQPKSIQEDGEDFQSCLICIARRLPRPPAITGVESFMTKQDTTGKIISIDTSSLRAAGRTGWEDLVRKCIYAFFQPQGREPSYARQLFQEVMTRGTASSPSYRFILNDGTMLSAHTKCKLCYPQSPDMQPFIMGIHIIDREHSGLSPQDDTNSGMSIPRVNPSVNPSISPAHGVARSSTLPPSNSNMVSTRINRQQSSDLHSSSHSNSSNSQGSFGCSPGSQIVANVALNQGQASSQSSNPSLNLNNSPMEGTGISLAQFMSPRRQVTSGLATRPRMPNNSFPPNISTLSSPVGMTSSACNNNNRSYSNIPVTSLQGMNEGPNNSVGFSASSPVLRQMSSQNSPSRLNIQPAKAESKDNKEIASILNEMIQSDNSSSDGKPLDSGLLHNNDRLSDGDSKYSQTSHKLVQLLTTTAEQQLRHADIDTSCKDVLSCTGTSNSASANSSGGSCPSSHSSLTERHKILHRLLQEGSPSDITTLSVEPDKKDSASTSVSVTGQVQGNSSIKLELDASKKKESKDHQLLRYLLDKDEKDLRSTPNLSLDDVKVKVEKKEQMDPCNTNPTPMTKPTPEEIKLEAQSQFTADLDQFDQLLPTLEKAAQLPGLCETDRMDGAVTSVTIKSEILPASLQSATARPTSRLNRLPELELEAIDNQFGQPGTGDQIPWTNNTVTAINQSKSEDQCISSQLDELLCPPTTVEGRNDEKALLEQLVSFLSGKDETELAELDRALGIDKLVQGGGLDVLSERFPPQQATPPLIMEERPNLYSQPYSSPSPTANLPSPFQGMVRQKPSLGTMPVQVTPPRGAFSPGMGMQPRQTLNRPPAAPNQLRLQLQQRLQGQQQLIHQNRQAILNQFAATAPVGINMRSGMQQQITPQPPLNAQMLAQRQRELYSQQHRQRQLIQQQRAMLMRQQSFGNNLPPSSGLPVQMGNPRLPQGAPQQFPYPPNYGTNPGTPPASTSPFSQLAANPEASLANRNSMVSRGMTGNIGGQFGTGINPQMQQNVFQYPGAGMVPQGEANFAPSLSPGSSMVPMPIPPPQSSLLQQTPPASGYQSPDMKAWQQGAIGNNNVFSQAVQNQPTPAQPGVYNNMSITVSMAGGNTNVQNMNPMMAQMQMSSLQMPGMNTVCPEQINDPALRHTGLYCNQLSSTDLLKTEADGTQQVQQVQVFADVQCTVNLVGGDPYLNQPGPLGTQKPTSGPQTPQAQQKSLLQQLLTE

SMILES	inhibition [1]	inhibition [2]	inhibition [3]	inhibition [4]	inhibition [5]	inhibition [6]	inhibition [7]	inhibition [8]	inhibition [9]	inhibition [10]	inhibition [11]	inhibition [12]	inhibition [13]
CCOc1ccc(C(=O)Nc2cnn(Cc3ccc(Cl)c(Cl)c3)c2)cc1	16%	44.1% (active)	26.8%	36.8% (active)	39% (active)	62.7% (active)	60.1% (active)	70.5% (active)					
COc1ccc(OC)c(Cc2cnc3nc(N)nc(N)c3c2C)c1	67% (active)	27.5%	59.9% (active)	28.4% (active)	80.7% (active)	62.3% (active)	52.5% (active)	43.9% (active)	79.8% (active)	79.2% (active)	85.3% (active)		
CCCCCCCCCn1c2c(c(=N)c3c1CCC3)CCCC2	87.2% (active)	90.4% (active)	65.6% (active)	85.3% (active)	83.7% (active)	111% (active)	95.6% (active)	94.6% (active)					
COc1cccc(/C=N\NC(=O)c2ccc(Cn3cc(Br)c([N+](=O)[O-])n3)o2)c1O	33%	38.4% (active)	35%	29.9% (active)	63.8% (active)	74.5% (active)	71.3% (active)	73.2% (active)					
NC1=C(Br)C(=O)c2ncccc2C1=O	72.1% (active)	60.8% (active)	49.1% (active)	54.8% (active)	70.9% (active)	92.9% (active)	84.3% (active)	79.3% (active)					
O=C(NN=Cc1ccccc1O)NN=Cc1ccccc1O	48.5% (active)	80% (active)	24.6%	77.1% (active)	69.9% (active)	97.3% (active)	86.7% (active)	81.8% (active)	1.25%	2.69%	6.88%		
CC1(C)CC2CC(C)(CN2S(=O)(=O)c2ccc(C(=O)Nc3ccc(S(=O)(=O)N4CCOCC4)cc3)cc2)C1 (stereo not given)	24.1%	42.4% (active)	4.08%	44.1% (active)	22.1%	53.1% (active)	46.4% (active)	57.8% (active)					
Cc1nc2cc(NCc3nc4ccccc4n3Cc3ccccc3)ccc2n1C	-99.3%	-51.2%	-116%	-72.9%	-136%	-185%	-209%	-111%					
O=C(OC(c1ccccc1)c1nccc2ccccc12)c1ccccc1 (stereo not given)	57.4% (active)	42.8% (active)	26.3%	21.7%	43.4% (active)	-16.8%	45.4% (active)	-4.96%				30.1%	67.6% (active)
CC(C)(C)C(=O)/C(=C/c1ccncc1)n1cncn1	69.2% (active)	55.3% (active)	59.9% (active)	48% (active)	35.2% (active)	42.6% (active)	46.5% (active)	69.2% (active)				39.9% (active)	63.3% (active)
Cc1ccc(NC(=O)c2cc(C)n(-c3ccccc3)c2C)cc1	43.4% (active)	23.7%	1.09%	-11.4%	45.2% (active)	-63.5%	20.4%	-42.7%				61.3% (active)	69.8% (active)
COC(=O)c1cn(NC(=O)c2cc([N+](=O)[O-])ccc2F)c(=O)c2ccccc12	83.8% (active)	83.6% (active)	51.1% (active)	81% (active)	89% (active)	102% (active)	92.9% (active)	84.3% (active)				27.7%	64.7% (active)
Cc1cc(C(=O)CSc2nnc3ccccn23)c(C)n1-c1ccccc1	20.3%	15.4%	-49.2%	-25.1%	23.4%	-38.6%	6.01%	-26.3%				34.8%	60.7% (active)
Cc1nc2c(-c3ccccc3)cnn2c(N)c1-c1ccccc1	43.4% (active)	37.4% (active)	13.1%	5.33%	-35.4%	-128%	-43.9%	-38.5%				19.9%	58.2% (active)
O=C(CCl)Nc1cc(SCC(O)CO)cc([N+](=O)[O-])c1 (stereo not given)	91.6% (active)	72.7% (active)	56.9% (active)	78.6% (active)	95.8% (active)	110% (active)	97.7% (active)	98.2% (active)				79% (active)	67.5% (active)
Cc1nc2c(O)c3c(c(O)c2nc1C)C1C=CC3CC1	96.9% (active)	93.2% (active)	88.9% (active)	92.6% (active)	91.8% (active)	107% (active)	96.3% (active)	98.5% (active)				75% (active)	79.4% (active)

SMILES	inhibition [1]	inhibition [2]	inhibition [3]	inhibition [4]	inhibition [5]	inhibition [6]	inhibition [7]	inhibition [8]	inhibition [9]	inhibition [10]	inhibition [11]	inhibition [12]	inhibition [13]
O=C(CSCC(=O)Nc1ccccc1)N/N=C/c1c(O)ccc2ccccc12	49.3% (active)	30.7% (active)	45.4%	33.4% (active)	86% (active)	102% (active)	91.5% (active)	82.9% (active)				-14.6%	21.6%
O=C(N/N=C/c1ccc(O)cc1O)c1ccc(CN2C(=O)c3cccc4cccc2c34)cc1	67.2% (active)	77.8% (active)	78.5% (active)	76.2% (active)	84.8% (active)	101% (active)	89.2% (active)	82.6% (active)				-14.6%	18.8%
CN=c1scc(-c2cccs2)n1/N=C/c1ccccc1O	91.6% (active)	89.5% (active)	80% (active)	81.4% (active)	90.6% (active)	90.4% (active)	91.2% (active)	89.6% (active)				96.8% (active)	97.8% (active)
Cc1nn(-c2ccccc2Cl)c(Cl)c1/C=N/Nc1nc2ccccc2s1	64.1% (active)	73.5% (active)	48.1% (active)	57.4% (active)	82.7% (active)	21.8%	73.5% (active)	58.5% (active)				82.7% (active)	91.7% (active)
CCC1=C(CC2NCCc3ccccc32)CC2c3cc(OC)c(OC)cc3CCN2C1 (stereo not given)	90.6% (active)	84.9% (active)	63.7% (active)	85.7% (active)	87.4% (active)	98.3% (active)	88.3% (active)	93.9% (active)				47.1% (active)	52.6% (active)
CCCc1ccc(C(=O)O/N=C(\N)c2ccccn2)cc1	16.8%	-24.7%	-82.5%	-63.2%	-12.5%	-85.8%	2.79%	-41.9%				-18.6%	31.1%
CC(C)(C)C(=O)/C(=C/c1ccc(Cl)cc1)n1cncn1	73.4% (active)	64.5% (active)	40.2%	59.1% (active)	78.4% (active)	70.4% (active)	77% (active)	78.9% (active)				51.1% (active)	79.7% (active)
CCOc1ccc(-c2noc(CCC(=O)O)n2)cc1	18.2%	15.1%	18.5%	5%	27.3%	38.4%	23.1%	23.4%				71.3% (active)	86.1% (active)
O=S(=O)(c1ccc(NC(=S)NCc2cccnc2)cc1)N1CCCCC1	91% (active)	72.3% (active)	77.6% (active)	65.2% (active)	90.8% (active)	102% (active)	96.3% (active)	88.6% (active)				12.3%	50.2% (active)
OCC1OC(n2ccc3c2ncn2ncnc32)C(O)C1O (stereo not given)	64.6% (active)	44.2% (active)	55.1% (active)	38.2% (active)	52.8% (active)	49.2% (active)	38.8%	60.2% (active)				12.2%	46.4%
CCn1c(C)cc(C(=O)CN2C(=O)c3ccccc3S2(=O)=O)c1C	30.1%	31.5% (active)	-18.2%	25%	33.4% (active)	-16.2%	28.1%	11%				46.9% (active)	59.8% (active)
O=C(CCCN1C(=O)S/C(=C\c2ccccc2)C1=O)NNC(=O)c1ccccc1O	66% (active)	58.7% (active)	54.6% (active)	53.3% (active)	54.9% (active)	64% (active)	53.8% (active)	63.8% (active)				89.2% (active)	92.8% (active)
O=C(NCCc1ccccc1)c1ccc2c(c1)OCCO2	41.6%	11.9%	-81.6%	0.41%	29.6% (active)	-10.6%	42%	7.34%				44.1% (active)	77.7% (active)
CC(=O)Nc1ccc(SCC(=O)c2cc(C)n(-c3ccccc3F)c2C)cc1	41%	9.76%	-10.3%	-5.83%	-29.9%	-14.4%	-11.8%	-26%				-6.67%	38%
COc1ccc(-c2nsc3c(N4CCCCC4C)ncnc23)cc1 (stereo not given)	84.2% (active)	80.4% (active)	70.2% (active)	68.4% (active)	80.2% (active)	59.2% (active)	80.9% (active)	67% (active)				83.1% (active)	93.3% (active)
CC1CCc2nc(N)c(C#N)c(-c3cccnc3)c2C1 (stereo not given)	66.7% (active)	57.9% (active)	68.7% (active)	58.6% (active)	42.3% (active)	52.9% (active)	46.1% (active)	72.9% (active)				15.6%	53.9% (active)
